The source of these data is PubChem BioAssay AID2314 (National Center for Advancing Translational Sciences (NCATS), 2010).

Hit rate of the full screen: of about 300,000 compounds, about 37,000 (12%) were called active. Cut-off read from the data, not from the text of the source: active = max response mostly above about 13% (no sharp cut-off); inactive = mostly below about 14%. For the sample, actives were picked, then their nearest neighbours and some compounds at random.

This assay can be described thus: Cycloheximide Counterscreen for Small Molecule Inhibitors of Shiga Toxin. Note: read at 38.3 µM for the half of the compounds with a filed dose; 0% is about no effect. Particulars: cell reporter, cycloheximide protein synthesis inhibition counterscreen; stronger effect = higher value.
In the case of `COc1ccc(CNC(=O)COc2cccnc2[N+](=O)[O-])cc1`, the max response is -2.66% (inactive). In the case of `Cc1ccc(Cn2ccc(NC(=O)c3cc(C(C)C)on3)n2)cc1` it was 48% (active); in that of `CCCc1cc(-c2n[nH]c(=S)n2CC)c2ccccc2n1`, -5.71% (inactive).

For `Cc1cccc(NC(=O)CSc2nnc(-c3ccco3)o2)c1`, the max response is 5.5% (inactive). As for `O=S(=O)(c1cccc(Cn2nnc(-c3ccc(F)cc3)n2)c1)N1CCOCC1`, the figure is -2.1% (inactive); as for `CCn1cc(C(=O)N2CC(C)CC(C)C2)c(=O)c2cc(S(=O)(=O)N3CCCC3)ccc21` (stereo not given), -2.89% (inactive); as for `CCN1CCN(C(=O)C2CCCN(S(=O)(=O)c3ccc(OC)c(OC)c3)C2)CC1` (stereo not given), -4.36% (inactive). In the case of `CCCCC(=O)Nc1ccc2c(c1)OCCO2` it was 36.8% (active). In the case of `Cc1cc(=O)oc2cc(OCC3CC(c4ccccc4Cl)=NO3)ccc12` (stereo not given) it was 13.7% (inactive).

As to `Cc1cccc(N2CCN(C(=O)c3cccc(N4C(=O)C5C6C=CC(C6)C5C4=O)c3)CC2)c1C` (stereo not given), the max response was -6.3% (inactive). As for `CCCCCCC(O)(CCN1CCCCC1)c1ccccc1` (stereo not given), the figure is -3.74% (inactive); as for `Cc1ccccc1NC(=O)c1cc(S(=O)(=O)N2CCOCC2)cs1`, 1.05% (inactive). As for `Cc1ccc(S(=O)(=O)NCCCn2ccnc2)cc1C(=O)NC(C)C`, the figure is -2.94% (inactive); as for `COc1ccc(O)c(C(=O)c2cnc3onc(C(C)C)c3c2)c1`, 26.6% (active).

Consider `C/C(CC(=O)Nc1ccc(Cl)cc1)=N\NC(=O)C(=O)NCCO`, for which the max response is 7.42% (inactive).

As to `c1csc(-c2nnc(COc3ccc4c(c3)OCO4)o2)c1`, the max response was 43% (active). As for `CN(Cc1ccccc1)S(=O)(=O)c1nnc(NC(=O)c2ccccc2F)s1`, the figure is -3.23% (inactive); as for `COC(=O)[C@@H](NC(=O)Nc1cc(Cl)ccc1C)C(C)C`, -5.71% (inactive); as for `CCc1ccc2nc3sc(C(=O)Nc4nnc(CC)s4)c(N)c3cc2c1`, 17.3% (inactive).

Take `COc1ccc(NC2=CC(=S)NC(C)(C)C2)cc1`: the max response was -1.18% (inactive). Regarding `COC(=O)c1cc(S(=O)(=O)N2CCN(c3cc(C)ccc3C)CC2)c[nH]1`, the max response was 1.68% (inactive). As for `Cc1cccc(N(CC(=O)N2CCOCC2)S(C)(=O)=O)c1`, the figure is -1.89% (inactive). As for `CC(Sc1nc2cc(Cl)ccc2s1)C(=O)Nc1ccc2c(c1)OCO2` (stereo not given), the figure is 29% (active); as for `Cc1cccc(NC(=O)c2cccc(C(F)(F)F)c2)c1`, 29.9% (active). As for `O=C(c1ccco1)N1CCN(C(=O)C2CC(c3ccc(F)cc3)=NO2)CC1` (stereo not given), the figure is -6.02% (inactive). Turning to `O=C(CSc1ncccn1)N1CCCC1`, the max response was -5.34% (inactive). As for `O=C(NC(Cc1ccc(O)cc1)C(=O)O)/C(=C/c1ccccc1)NC(=O)c1ccccc1` (stereo not given), the figure is 18.4% (inactive).

`O=C(CN1C(=O)c2cccc3cccc1c23)Nc1ccccc1`: the max response was -0.618% (inactive). As to `CC(NC(=O)Nc1ccc2c(c1)OCO2)c1ccncc1` (stereo not given), the max response was 11.1% (inactive).

For `COc1ccc(N2CCN(C(=O)c3ccc4c(Cl)c5c(nc4c3)CCCC5)CC2)cc1`, the max response was -3.2% (inactive). As for `COc1ccc(/C=N/Nc2nc3ccccc3c(=O)[nH]2)cc1`, the figure is 43.2% (active); as for `COC(=O)c1sc2ncccc2c1OCc1ccc(Cl)cc1Cl`, 4.4% (inactive); as for `COc1cccc(CCNC(=O)c2cccc(NC(=O)C3=C(C)OCCS3)c2)c1`, 12% (inactive).

`COc1cc(CN2CCCC(C(=O)c3ccc(SC)cc3)C2)cc(Cl)c1O` (stereo not given): the max response is 4.43% (inactive). For the molecule `O=C(COC(=O)c1cc(=O)[nH]c2ccccc12)Nc1nc(-c2cccc(Br)c2)cs1`, the max response was 0.762% (inactive). As for `Cc1cccc(N2CCN(c3ccc(C(N)=O)cc3[N+](=O)[O-])CC2)c1C`, the figure is -1.03% (inactive); as for `O=C(Nc1ccc(S(=O)(=O)Nc2ccccn2)cc1)c1ccccc1`, -3.7% (inactive); as for `Cc1noc(C)c1S(=O)(=O)Nc1ccc(C(=O)N2CCN(c3ccc(F)cc3)CC2)cc1`, 11.8% (inactive). As for `Cc1cc(C)nc(Nc2ncn[nH]2)n1`, the max response was -1.33% (inactive). In the case of `CC(C)C(C)NC(=O)COc1ncnc2ccccc12` (stereo not given) it was -3.43% (inactive). On to `CC(C)Nc1nnc(SCC(=O)/C=C2\N(C)c3ccccc3C2(C)C)s1`, for which the max response is 5.97% (inactive). In the case of `CCc1nonc1NC(=O)c1oc2ccc(Cl)cc2c1C` it was -1.57% (inactive); in that of `CCCCC1S/C(=N/N=C/c2cccs2)NC1=O` (stereo not given), -2.78% (inactive). In the case of `O=C(O)Cc1ccc(NC(=O)Nc2cccc3ccccc23)cc1` it was 0.207% (inactive); in that of `CC(=O)c1ccc(N2CCN(CC(O)c3ccccc3)CC2)cc1` (stereo not given), 5.47% (inactive); in that of `O=C(Nc1cc(C(F)(F)F)ccc1Cl)c1cc2nc3c(c(C(F)(F)F)n2n1)CCCC3`, -1.76% (inactive). Take `CC(=O)CC(c1ccccc1)C1C(=O)Oc2ccccc2C1=O` (stereo not given): the max response was -3.15% (inactive). As for `O=C1CN(c2nc(-c3ccccc3)c3cc(Br)ccc3n2)c2ccccc2N1`, the figure is -2.03% (inactive); as for `C/C(=N\NC(=O)C(N)=O)c1ccc2c(c1)OCCO2`, 15.2% (inactive); as for `CCOc1ccc(NC(=O)c2cccc3c2C(=O)N(CC2CCCO2)C3)cc1` (stereo not given), 8.04% (inactive). For the molecule `CCSc1nnc(NC(=O)Cc2ccccc2OC)s1`, the max response is 7.43% (inactive). In the case of `COc1cccc(CNC(=O)C2CC(=O)N(C3CCCCCCC3)C2)c1` (stereo not given) it was 24.6% (inactive). As for `O=C(Nc1cccc(Cl)c1)c1cc(S(=O)(=O)N2CCCCC2)c[nH]1`, the figure is 1.01% (inactive); as for `FC(F)Oc1ccc(NC(=S)NCc2ccco2)cc1Cl`, 11.2% (inactive). As for `Cc1ccc(NC(=O)Nc2ccc3oc(C)nc3c2)cc1`, the figure is 53.3% (active); as for `Cc1cc(C(=O)CSc2nc(N)cc(=O)[nH]2)c(C)n1CCc1ccc(Cl)cc1`, 4.99% (inactive). Consider `COc1ccc(CC(=O)NC(C)CCc2ccccc2)cc1` (stereo not given), for which the max response was -0.862% (inactive).

Regarding `Cc1ccc(-n2c(C)cc(C(=O)CSc3nnc4ccccn34)c2C)cc1`, the max response was 39.3% (active). As for `CC(C)(C)OC(=O)N1CCC(NC(=O)c2[nH]cnc2C(=O)N[C@@H](Cc2ccccc2)C(=O)OCc2ccccc2)CC1`, the figure is -1.27% (inactive); as for `O=c1oc2cc(O)ccc2cc1-c1ccc(F)cc1`, 43.3% (active). In the case of `OC(c1ccccc1)C(CN1CCOCC1)c1ccccc1` (stereo not given) it was 6.46% (inactive); in that of `Oc1ccccc1C=NC1CCCCC1N=Cc1ccccc1O` (stereo not given), 6.63% (inactive); in that of `CC(=O)Oc1ccc2c(=O)oc(-c3ccc([N+](=O)[O-])cc3)nc2c1`, 1.51% (inactive).

For `O=[N+]([O-])c1ccc(N(CCO)Cc2ccccc2)c([N+](=O)[O-])c1`, the max response was -2.22% (inactive). As for `Cc1noc(C)c1C(=O)Nc1ccccn1`, the figure is 7.73% (inactive).

On to `O=C1CCC(=O)N1c1ccc(NCCc2ccccc2F)c([N+](=O)[O-])c1`, for which the max response was 21.6% (active). In the case of `C=CCC1(CC=C)CCCN1C(=O)c1cc(COc2ccc(-n3cncn3)cc2)on1`, the max response is 7.87% (inactive). As for `C=CCn1c(=O)c(C(=O)Nc2ncccc2O)c(O)c2ccccc21`, the figure is 0.679% (inactive); as for `O=C(Cn1c(N2CCN(C/C=C/c3ccccc3)CC2)nc2ccccc21)c1ccccc1`, 8.47% (inactive).

For the molecule `CCOc1ccc(NC(=O)CCNC(=O)c2ccc(Br)cc2)cc1`, the max response is 17.2% (inactive). In the case of `Cc1ccc(NC(=O)/C(=C/c2ccc([N+](=O)[O-])cc2)NC(=O)c2ccccc2)cc1` it was -3.41% (inactive). In the case of `CN1c2ccc([N+](=O)[O-])cc2C(C)(C)C12C=Cc1cc(C(=O)O)ccc1O2` (stereo not given) it was -2.71% (inactive).

In the case of `COc1ccc(C)cc1NC(=O)CNCc1cccs1`, the max response was 8.07% (inactive). As for `COc1ccc(OC)c(C(=O)c2coc3ccc(OC)cc23)c1`, the figure is -2.15% (inactive); as for `CCN(CC)S(=O)(=O)c1ccc(-c2cn3ccc(C)cc3n2)cc1`, 45.6% (active). As for `Cc1cccc(C(=O)Nc2ccccc2C(=O)NCc2cccnc2)c1`, the figure is -1.87% (inactive); as for `COc1ccc(NC(=O)c2cn(CCC#N)nc2-c2ccc([N+](=O)[O-])cc2)cc1`, -3.78% (inactive). As for `CCS(=O)(=O)n1nc(-c2ccccc2)nc1SCc1ccccc1`, the figure is 62.5% (active). On to `CC(C)CNS(=O)(=O)c1ccc(CCC(=O)NCc2ccc(Cl)cc2)cc1`, for which the max response is -1.7% (inactive). As for `COc1ccc(N2CCC(N3CCN(C)C(CCO)C3)CC2)cc1` (stereo not given), the max response is -1.24% (inactive). In the case of `c1ccc(CSc2nnc(-c3ccco3)n2Cc2ccccc2)cc1` it was 27.8% (active); in that of `CC(Cc1cccs1)NC(=O)NC1CCCCC1` (stereo not given), 12% (inactive); in that of `CC(=O)Nc1ccc(NC(=S)NC(=O)c2ccc([N+](=O)[O-])c(C)c2)cc1`, 17.1% (active).

Take `CC(=O)c1ccc(OCC(O)CN2CCN(S(=O)(=O)c3cccc(Br)c3)CC2)cc1` (stereo not given): the max response was -0.615% (inactive). As for `N#Cc1ccccc1NC(=O)c1ccc2c(c1)OCO2`, the figure is 24.8% (active); as for `O=C1c2ccccc2C(=O)N1CCc1nn[nH]n1`, -3.78% (inactive); as for `Cc1cccc(Oc2c([N+](=O)[O-])c(=O)n(C)c3ccccc23)c1`, 6.49% (inactive). In the case of `CN(CC(=O)Nc1ccccc1[N+](=O)[O-])Cc1ccc(Br)cc1` it was 7.65% (inactive); in that of `CCSc1nc(C)c(CCOc2cccc(C)c2)c(=O)[nH]1`, 1.14% (inactive). In the case of `O=C1c2ccccc2S(=O)(=O)N1Cc1c(F)cccc1Cl` it was -0.645% (inactive).

`COc1cccc(N(CC(=O)NC2CCCC2)C(=O)Cn2nnc(-c3ccc(C)o3)n2)c1`: the max response was -3.92% (inactive). As for `O=C(c1ccco1)N1CCN(C(=O)c2ccc(COc3ccc(F)cc3)o2)CC1`, the figure is -1.31% (inactive); as for `N#Cc1ccccc1NC(=O)c1cccc(COc2ccc(Cl)cc2Cl)c1`, 116% (active). As to `Cc1cccc(C)c1-n1c(C)cc(/C=C2\C(=O)NN(c3ccccc3)C2=O)c1C`, the max response is -1.17% (inactive). As for `COc1ccc(C(=O)NCc2nnc(SCC(=O)Nc3cccc(OC)c3)o2)cc1`, the figure is -4.63% (inactive).
